Data: PubChem BioAssay (NCI)
Compounds without any hit were thinned out: in the full panel of roughly 79,000, 15% have a hit. Calls of active or inactive are those of the source. Cut-off read from the data, not from the text of the source: active = growth inhibition above about 70%; inactive = the rest.

How the values were obtained:
[1] = NCI Yeast Anticancer Drug Screen. Data for the rad52 strain (AID 147);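 note: 0% = growth of vehicle-treated control cultures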; conditions: S. cerevisiae rad52 mutant growth inhibition, stronger effect = higher value
Summary of the method: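 The repair-mutant yeast strain was incubated with compounds, then growth was read and inhibition derived relative to vehicle.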

[2] = NCI Yeast Anticancer Drug Screen. Data for the wt1 strain (AID 149);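 note: 0% = growth of vehicle-treated wt1 cultures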; conditions: S. cerevisiae wt1 strain (SPY 50644) growth inhibition, stronger effect = higher value
Summary of the method: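 Readout: yeast growth inhibition, normalised to vehicle controls, in the wt1 strain exposed to test compounds.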

[3] = NCI Yeast Anticancer Drug Screen. Data for the rad50EPP+ strain (AID 151);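 note: 0% = growth of vehicle-treated control cultures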; conditions: S. cerevisiae rad50 mutant strain, stronger effect = higher value
Summary of the method: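 Vehicle-normalised growth inhibition; rad50EPP+ yeast strain, altered in DNA damage repair, compound-treated.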

[4] = NCI Yeast Anticancer Drug Screen. Data for the mgt1 strain (AID 153); conditions: S. cerevisiae mgt1 mutant growth inhibition, stronger effect = higher value
Summary of the method: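 Vehicle-normalized growth inhibition is determined in mgt1 yeast, a strain selected for a defined alteration in DNA repair or cell cycle control.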

[5] = NCI Yeast Anticancer Drug Screen. Data for the rad50 strain (AID 155);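 note: 0% = growth of vehicle-only cultures of the same strain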; conditions: S. cerevisiae rad50 strain growth inhibition, stronger effect = higher value
Summary of the method: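 Compounds were tested on a yeast strain with an engineered DNA damage repair alteration; the reported value is growth inhibition normalised to vehicle treatment.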

[6] = NCI Yeast Anticancer Drug Screen. Data for the mec2-1 strain (AID 157); conditions: S. cerevisiae mec2-1 strain, stronger effect = higher value
Summary of the method: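 Mutant yeast (mec2-1) grown with compound; growth inhibition relative to vehicle control reported.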

[7] = NCI Yeast Anticancer Drug Screen. Data for the rad14 strain (AID 159);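 note: 0% = growth of vehicle-treated control cultures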; conditions: S. cerevisiae rad14 strain growth inhibition, stronger effect = higher value
Summary of the method: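 Compound-treated yeast with a defined DNA-repair lesion; growth inhibition normalised to vehicle-treated cultures.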

[8] = NCI Yeast Anticancer Drug Screen. Data for the sgs1 mgt1 strain (AID 161);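 note: 0% = growth of cultures given vehicle only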; conditions: S. cerevisiae sgs1 mgt1 strain, stronger effect = higher value
Summary of the method: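 Compounds are added to genetically altered yeast, and growth is compared with cultures given vehicle alone to give percent inhibition.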

[9] = NCI Yeast Anticancer Drug Screen. Data for the CLN2oe strain (AID 163);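 note: 0% = growth of vehicle-only control cultures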; conditions: S. cerevisiae CLN2oe strain, stronger effect = higher value
Summary of the method: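 Compounds are applied to yeast harbouring a defined cell-cycle control change; reduced growth compared with vehicle-treated controls gives the value.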

[10] = NCI Yeast Anticancer Drug Screen. Data for the cln2 rad14 strain (AID 165);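 note: 0% = growth equal to vehicle treated cultures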; conditions: S. cerevisiae cln2 rad14 strain, stronger effect = higher value
Summary of the method: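 Readout is yeast growth inhibition versus vehicle-treated controls, using a strain with cln2 and rad14 alterations exposed to compound.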

[11] = NCI Yeast Anticancer Drug Screen. Data for the bub3 strain (AID 167); conditions: S. cerevisiae bub3 mutant strain, stronger effect = higher value
Summary of the method: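 Growth of a checkpoint-deficient yeast mutant is measured after compound exposure. Values represent inhibition relative to vehicle.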

[12] = NCI Yeast Anticancer Drug Screen. Data for the wt2 strain (AID 169);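 note: 0% = growth of vehicle-treated yeast cultures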; conditions: S. cerevisiae wt2 strain growth inhibition, stronger effect = higher value
Summary of the method: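 Against vehicle-treated controls, the growth of yeast exposed to each compound was compared, and the inhibition was recorded.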

[13] = NCI Yeast Anticancer Drug Screen. Data for the mlh1 strain (AID 171);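 note: 0% = growth of vehicle-treated control cultures of the same strain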; conditions: S. cerevisiae mlh1 strain growth inhibition, stronger effect = higher value
Summary of the method: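 Measured: yeast growth. Reference: vehicle-treated controls. Organism: strain with a defined alteration affecting DNA damage repair or cell cycle control, treated with compound.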

[14] = NCI Yeast Anticancer Drug Screen. Data for the sgs1 strain (AID 173);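 note: 0% = growth of vehicle-only control cultures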; conditions: S. cerevisiae sgs1 mutant, stronger effect = higher value
Summary of the method: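 Each compound was added to cultures of the altered yeast strain. Growth was recorded, and inhibition was derived by comparison with vehicle controls.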

[15] = NCI Yeast Anticancer Drug Screen. Data for the mlh1 rad18 strain (AID 175); conditions: S. cerevisiae mlh1 rad18 strain growth inhibition, stronger effect = higher value
Summary of the method: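 Genetically defined yeast (DNA repair-deficient) exposed to compounds; growth inhibition determined relative to vehicle.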

[16] = NCI Yeast Anticancer Drug Screen. Data for the rad18 strain (AID 177); conditions: S. cerevisiae rad18 mutant growth inhibition, stronger effect = higher value
Summary of the method: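 Vehicle-treated cultures served as the baseline for scoring compound-induced growth inhibition in DNA-repair-mutant yeast.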

[17] = at 5.0 µM (retest, dose inferred, filed as 0.5)
[18] = at 50.0 µM (retest, dose inferred, filed as 5.0)

Measured: growth inhibition

Cc1ccnc2c(O)cccc12
inactive: [1]; at 1.2 µM 3% | [2]; at 1.2 µM -5% | [2]; at 3.7 µM 19% | [3]; at 1.2 µM -1% | [4]; at 1.2 µM -8% | [5]; at 1.2 µM 6% | [5]; [17] 24% | [6]; at 1.2 µM 31% | [6]; [17] -1% | [7]; at 1.2 µM 0% | [7]; at 3.7 µM 24% | [9]; at 1.2 µM 24% | [10]; [17] 22% | [11]; at 1.2 µM -6% | [11]; at 3.7 µM 47% | [11]; [17] 41% | [12]; at 1.2 µM -8% | [12]; at 3.7 µM 25% | [13]; at 1.2 µM 14% | [14]; at 1.2 µM -13% | [14]; at 3.7 µM 59% | [16]; at 1.2 µM -3% | [16]; at 3.7 µM 60%
active: [1]; at 3.7 µM 96% | [1]; at 11.0 µM 96% | [1]; at 33.0 µM 99% | [1]; at 100.0 µM 99% | [2]; at 11.0 µM 76% | [2]; at 33.0 µM 93% | [2]; at 100.0 µM 98% | [3]; at 3.7 µM 98% | [3]; at 11.0 µM 99% | [3]; at 33.0 µM 99% | [3]; at 100.0 µM 99% | [4]; at 3.7 µM 73% | [4]; at 11.0 µM 91% | [4]; at 33.0 µM 99% | [4]; at 100.0 µM 99% | [5]; at 3.7 µM 97% | [5]; at 11.0 µM 98% | [5]; at 33.0 µM 99% | [5]; [18] 99% | [5]; at 50.0 µM 98.2% | [5]; at 100.0 µM 99% | [6]; at 3.7 µM 98% | [6]; at 11.0 µM 100% | [6]; at 33.0 µM 100% | [6]; [18] 98% | [6]; at 50.0 µM 97.3% | [6]; at 100.0 µM 100% | [7]; at 11.0 µM 83% | [7]; at 33.0 µM 98% | [7]; at 100.0 µM 99% | [8]; [17] 73% | [8]; [18] 99% | [8]; at 50.0 µM 97.8% | [9]; at 3.7 µM 98% | [9]; at 11.0 µM 99% | [9]; at 33.0 µM 100% | [9]; at 100.0 µM 99% | [10]; [18] 96% | [10]; at 50.0 µM 97.5% | [11]; at 11.0 µM 98% | [11]; at 33.0 µM 99% | [11]; [18] 99% | [11]; at 50.0 µM 97.9% | [11]; at 100.0 µM 99% | [12]; at 11.0 µM 80% | [12]; at 33.0 µM 84% | [12]; at 100.0 µM 97% | [13]; at 3.7 µM 99% | [13]; at 11.0 µM 99% | [13]; at 33.0 µM 100% | [13]; at 100.0 µM 99% | [14]; at 11.0 µM 98% | [14]; at 33.0 µM 99% | [14]; at 100.0 µM 99% | [15]; [17] 87% | [15]; [18] 99% | [15]; at 50.0 µM 98.7% | [16]; at 11.0 µM 97% | [16]; at 33.0 µM 99% | [16]; at 100.0 µM 99%

CS(=O)(=O)O.[Ag]
inactive: [4]; at 1.2 µM 65% | [6]; at 1.2 µM 67% | [7]; at 1.2 µM 59% | [8]; [17] -25% | [9]; at 1.2 µM 62% | [10]; [17] 55% | [11]; [17] 4% | [12]; at 1.2 µM 27% | [15]; at 50.0 µM 43.8%
active: [1]; at 1.2 µM 72% | [1]; at 3.7 µM 99% | [1]; at 11.0 µM 99% | [1]; at 33.0 µM 99% | [1]; at 100.0 µM 98% | [2]; at 1.2 µM 77% | [2]; at 3.7 µM 99% | [2]; at 11.0 µM 99% | [2]; at 33.0 µM 99% | [2]; at 100.0 µM 98% | [3]; at 1.2 µM 92% | [3]; at 3.7 µM 99% | [3]; at 11.0 µM 100% | [3]; at 33.0 µM 99% | [3]; at 100.0 µM 98% | [4]; at 3.7 µM 99% | [4]; at 11.0 µM 99% | [4]; at 33.0 µM 99% | [4]; at 100.0 µM 98% | [5]; at 1.2 µM 71% | [5]; at 3.7 µM 99% | [5]; [17] 100% | [5]; at 11.0 µM 99% | [5]; at 33.0 µM 99% | [5]; [18] 100% | [5]; at 50.0 µM 91.5% | [5]; at 100.0 µM 98% | [6]; at 3.7 µM 99% | [6]; [17] 100% | [6]; at 11.0 µM 100% | [6]; at 33.0 µM 99% | [6]; [18] 98% | [6]; at 50.0 µM 92.5% | [6]; at 100.0 µM 98% | [7]; at 3.7 µM 99% | [7]; at 11.0 µM 98% | [7]; at 33.0 µM 98% | [7]; at 100.0 µM 97% | [8]; [18] 99% | [8]; at 50.0 µM 93.5% | [9]; at 3.7 µM 99% | [9]; at 11.0 µM 98% | [9]; at 33.0 µM 99% | [9]; at 100.0 µM 98% | [10]; [18] 98% | [10]; at 50.0 µM 92.2% | [11]; at 1.2 µM 80% | [11]; at 3.7 µM 98% | [11]; at 11.0 µM 99% | [11]; at 33.0 µM 96% | [11]; [18] 98% | [11]; at 50.0 µM 92% | [11]; at 100.0 µM 97% | [12]; at 3.7 µM 99% | [12]; at 11.0 µM 98% | [12]; at 33.0 µM 99% | [12]; at 100.0 µM 98% | [13]; at 1.2 µM 89% | [13]; at 3.7 µM 100% | [13]; at 11.0 µM 99% | [13]; at 33.0 µM 99% | [13]; at 100.0 µM 98% | [14]; at 1.2 µM 89% | [14]; at 3.7 µM 100% | [14]; at 11.0 µM 100% | [14]; at 33.0 µM 100% | [14]; at 100.0 µM 98% | [15]; [17] 100% | [15]; [18] 100% | [16]; at 1.2 µM 76% | [16]; at 3.7 µM 100% | [16]; at 11.0 µM 99% | [16]; at 33.0 µM 99% | [16]; at 100.0 µM 98%
